In PubChem BioAssay (EPA / NIEHS):
Inconclusive results are not listed. More than one record can exist for a structure, and the calls need not agree. Active and inactive are the calls of the source. Rule for the calls, unless noted: active = hit-call score of the fitted dose curve at least 0.9, where 1 is the maximum; inconclusive = response in the unintended direction; inactive = score below 0.9.

What was measured:
[1] = read-out: Interleukin 6 (IL6), IL6 (gene 3569); test: BSK_BT_xIL6: BioMAP Diversity Plus: BT Assay for Interleukin 6 (IL6) Biomarker Activity (AID 2284228; active = hit-call score of the fitted dose curve at least 0.9, where 1 is the maximum; inactive = score below 0.9); conditions: primary human B cells with PBMC
Method in brief: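 Human B cell/PBMC co-culture; secreted IL-6 quantified by Luminex xMAP 24 h after chemical dosing, fitted relative to DMSO. Parallel PBMC viability by Alamar Blue after 1 h pretreatment, 20 ng/mL SEB and TSST-1, 90 h incubation.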

[2] = read-out: Interleukin 17F (IL17F), IL17F (gene 112744); test: BSK_BT_xIL17F: BioMAP Diversity Plus: BT Assay for Interleukin 17F (IL17F) Biomarker Activity (AID 2284243; active = hit-call score of the fitted dose curve at least 0.9, where 1 is the maximum; inactive = score below 0.9); conditions: primary human B cells with PBMC
Method in brief: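 Human PBMC co-cultured with B cells, compound exposure 24 h; secreted IL-17F quantified by Luminex xMAP, referenced to DMSO control. PBMC viability measured in parallel by Alamar Blue reduction.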

[3] = read-out: TIMP metallopeptidase inhibitor 1 (TIMP1), TIMP1 (gene 7076); test: BSK_MyoF_TIMP1: BioMAP Diversity Plus: MyoF Assay for TIMP metallopeptidase inhibitor 1 (TIMP1) Biomarker Activity (AID 2284269; active = hit-call score of the fitted dose curve at least 0.9, where 1 is the maximum; inactive = score below 0.9); conditions: primary human lung fibroblasts
Method in brief: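 ELISA read-out of TIMP-1 from primary human lung fibroblast cultures 24 h after compound dosing; gain of signal relative to DMSO vehicle baseline defines activity.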

[4] = target: Steroid hormone receptor ERR1 (Homo sapiens) (UniProt P11474); test: ATG_ERRa_TRANS: Attagene TRANS-FACTORIAL HepG2 Assay for human Estrogen-Related Receptor alpha (ERRa) (AID 2282971); conditions: HepG2 Attagene TRANS reporter, ERRa transactivation
Method in brief: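 HepG2 cells transiently transfected with GAL4-UAS reporter units and chimeric NR-Gal4 constructs; after 24 hour compound incubation, reporter mRNA quantified by RT-PCR, fluorescent labelling and capillary electrophoresis, gain of signal versus DMSO.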

[5] = target: Estrogen-related receptor gamma (Homo sapiens) (UniProt P62508); test: ATG_ERRg_TRANS: Attagene TRANS-FACTORIAL HepG2 Assay for human Estrogen-Related Receptor gamma (ERRg) (AID 2282977); conditions: HepG2 Attagene TRANS reporter, ERRg transactivation;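 note: hits increase reporter signal over DMSO so potencies reflect activators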
Method in brief: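 Exogenous NR-Gal4 chimera activity was assessed in HepG2 cells bearing transfected GAL4-UAS reporters. After 24 h dosing, total RNA underwent RT-PCR, fluorescent primer extension and HpaI digestion before capillary electrophoresis, with gain of signal scored against DMSO.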

[6] = target: human Phosphodiesterase 10 (PDE10), PDE10A (gene 10846) (UniProt Q9Y233); test: NVS_ENZ_hPDE10: NovaScreen (NVS) Enzymatic Assay for human Phosphodiesterase 10 (PDE10) (AID 2283195)
Method in brief: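 Fluorescence readout after mobility-shift separation of substrate and product, 1 h reaction with recombinant human enzyme. Single-concentration duplicates at 25 uM, then concentration-response up to 50 uM for chemicals reaching threshold; DMSO baseline.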

[7] = ATG_ERE_CIS: Attagene CIS-FACTORIAL HepG2 Assay for Estrogen Response Element (ERE) (AID 2282940; active = hit-call score of the fitted dose curve at least 0.9, where 1 is the maximum; inactive = score below 0.9); conditions: HepG2 ERE cis-reporter, Attagene RNA transcript; actives raise or lower the signal
Method in brief: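 Human liver cells (HepG2) bearing transiently transfected, promoter-regulated reporter units were exposed 24 h. Reporter mRNA induction was detected by capillary electrophoresis of labelled RT-PCR products and fitted bidirectionally to DMSO.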

[8] = target: Estrogen receptor (Homo sapiens) (UniProt P03372); test: ATG_ERa_TRANS: Attagene TRANS-FACTORIAL HepG2 Assay for human Estrogen Receptor alpha (ERa) (AID 2282970); conditions: HepG2 Attagene TRANS ERa GAL4 reporter, mRNA
Method in brief: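 Gal4-fusion ERa transactivation, measured as reporter transcript level in transiently transfected HepG2 cells. Exposure 24 h; RT-PCR plus capillary electrophoresis with fluorescence detection.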

[9] = CCTE_Shafer_MEA_acute_AB: CCTE's Alamar Blue Assay for Cytotoxicity in the Neural Acute Assay, Shafer Lab (AID 2284069);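 note: active compounds lower the viability signal compared with DMSO wells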
Method in brief: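 Resazurin reduction (CellTiter Blue, 1:6 in fresh medium) read at ex 544/em 590 nm marks viability loss relative to DMSO. Cells: primary rat cortical neuron networks on microelectrode arrays, treated after baseline recording at 13 or 15 days in vitro.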

[10] = target: human RAR-related Orphan Receptor beta (RORb), RORB (gene 6096) (UniProt Q92753); test: ATG_RORb_TRANS: Attagene TRANS-FACTORIAL HepG2 Assay for human RAR-related Orphan Receptor beta (RORb) (AID 2283010)
Method in brief: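 Multiplexed transcription-factor reporter assay: HepG2 cells transiently carrying NR-Gal4/GAL4-UAS constructs, 24 h treatment, mRNA quantified by RT-PCR plus capillary electrophoresis fluorescence; activity scored as induction over DMSO.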

[11] = ATG_PPRE_CIS: Attagene CIS-FACTORIAL HepG2 Assay for human Peroxisome Proliferator-activated Response Element (PPRE) (AID 2282958; active = hit-call score of the fitted dose curve at least 0.9, where 1 is the maximum; inactive = score below 0.9); conditions: HepG2 PPRE cis-element reporter, Attagene transcription factor profiling; actives raise or lower the signal
Method in brief: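 After human HepG2 hepatoma cells were transiently transfected with cis-promoter reporter constructs, they were exposed to test chemicals for 24 hours. Reporter RNA was then reverse-transcribed, PCR-amplified, FAM-labeled, HpaI-digested and quantified by capillary electrophoresis.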

[12] = target: Estrogen receptor beta (Homo sapiens) (UniProt Q92731); test: OT_ER_ERbERb_0480: Odyssey Thera (OT) 8-hour HEK293T Protein-Complementation Assay for Estrogen Receptor-beta/-beta Homodimer (AID 2283357);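 note: active means signal gain over DMSO baseline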
Method in brief: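 ER-beta LBD homodimer PCA stably expressed in HEK293T; 8 h compound exposure, then formaldehyde fixation and Draq5 staining. Gain in nuclear/cytoplasmic fluorescence intensity versus DMSO vehicle, read on laser scanning cytometer.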

[13] = target: Estrogen receptor beta (Homo sapiens) (UniProt Q92731); test: OT_ER_ERbERb_1440: Odyssey Thera (OT) 24-hour HEK293T Protein-Complementation Assay for Estrogen Receptor-beta/-beta Homodimer (AID 2283380);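 note: scored as signal increase over DMSO baseline for both agonists and antagonists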
Method in brief: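 Fluorescence increase, nuclear for agonists or whole-cell for antagonists, relative to DMSO vehicle, quantified by laser scanning cytometer after fixation and Draq5 staining. Readout from 24 h treatment of HEK293T cells carrying complementation-paired ER beta LBD (aa 310-547).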

[14] = ACEA_AR_agonist_AUC_viability: ACEA Biosciences xCELLigence Real-Time Cell Analysis on Androgen Receptor Agonism for Viability (AID 2283775);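 for AC50: viability read 80 hours after compound addition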
Method in brief: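 Viability endpoint from xCELLigence impedance in 22Rv1 prostate cells at 80 h. Eight-point series, 100 uM maximum final.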

[15] = ACEA_AR_antagonist_AUC_viability: ACEA Biosciences xCELLigence Real-Time Cell Analysis on Androgen Receptor Antagonism for Viability (AID 2283776);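 note: 22Rv1 human prostate cancer cells growing on impedance electrode plates; area under impedance growth curve at 80 h after dosing as viability; hits lower the growth signal relative to DMSO meaning cytotoxicity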
Method in brief: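 Impedance read-out (RT-CES): area under growth curve at 80 h post-dose, loss of signal scored vs DMSO baseline. 22Rv1 cells; 8-pt 1:4 series, top 100 uM final, ≤0.5% DMSO; biological duplicate.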

[16] = ACEA_ER_AUC_viability: ACEA Biosciences xCELLigence Real-Time Cell Analysis on Estrogen Receptor Agonism for Viability (AID 2283782);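 note: hit means loss of impedance signal meaning reduced cell growth or viability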
Method in brief: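 Viability endpoint: reduced impedance area under the curve relative to DMSO, recorded by real-time electrode sensing over ~80 h of continuous exposure. Duplicate plates of T47D in hormone-depleted medium; eight concentrations, 1:4 dilutions, 100 uM maximum.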

[17] = target: Thyroid hormone receptor alpha (Rattus norvegicus) + Thyroid hormone receptor beta (Rattus norvegicus) (UniProt P18113+P63059); test: TOX21_TR_LUC_GH3_Antagonist_Followup: Tox21 GH3 Thyroid Hormone Receptor Antagonism Luciferase Follow-Up Assay (AID 2283942)
Method in brief: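 Loss of T3-driven (1.0 nM final) reporter activity in GH3 cells was read by ONE-Glo luminescence after 24 h incubation at 37C; 15-point compound series spanned 92 uM to 5nM final, 1,500 cells/well.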

THRB (gene 7068) = THRB (gene 7068) (UniProt P10828); test: TOX21_TRB_BLA_Antagonist_Followup_ratio: Tox21 Thyroid Hormone Receptor beta Antagonism Beta-lactamase (BLA) Follow-Up Assay, Ratio (AID 2283958)
Method in brief: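 Using charcoal-stripped 2% FBS medium, human TRβ-LBD/GAL4 reporter HEK293T cells received test compounds for 18 h. The endpoint is the cleaved-to-uncleaved substrate ratio (460/530 nm).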

[18] = TOX21_TRB_BLA_Antagonist_Followup_viability: Viability Assessment in the Tox21 Thyroid Hormone Receptor beta Antagonism Beta-lactamase (BLA) Follow-Up Assay (AID 2283961)
Method in brief: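 HEK293T cells with GAL4-human TRβ LBD and UAS-bla reporter, 3,000 cells/well in 2% charcoal-stripped FBS medium; 11-point concentrations in triplicate, 18 h at 37C. Viability from ATP by CellTiter-Glo luminescence, 30 min RT, same plates.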

[19] = target: Retinoic acid receptor RXR-alpha (Homo sapiens) (UniProt P19793); test: TOX21_TR_RXR_BLA_Antagonist_Followup_ratio: Tox21 Thyroid Hormone Receptor beta Retinoid X Receptor alpha (RXRa) Antagonism Beta-lactamase (BLA) Follow-Up Assay, Ratio (AID 2283972)
Method in brief: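 RXRa-UAS-bla HEK293T cells, 2,500/well in phenol red-free DMEM with 2% charcoal-stripped FBS, 5 h attachment, then compounds (11 concentrations, triplicate) for 16 h at 37C; FRET-B/GCCF4-AM substrate 2 h RT; 460:530 nm ratio, loss of signal vs DMSO.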

Sequence of Estrogen-related receptor gamma (Homo sapiens) (P62508 whole entry, looked up, the tested form may be a part): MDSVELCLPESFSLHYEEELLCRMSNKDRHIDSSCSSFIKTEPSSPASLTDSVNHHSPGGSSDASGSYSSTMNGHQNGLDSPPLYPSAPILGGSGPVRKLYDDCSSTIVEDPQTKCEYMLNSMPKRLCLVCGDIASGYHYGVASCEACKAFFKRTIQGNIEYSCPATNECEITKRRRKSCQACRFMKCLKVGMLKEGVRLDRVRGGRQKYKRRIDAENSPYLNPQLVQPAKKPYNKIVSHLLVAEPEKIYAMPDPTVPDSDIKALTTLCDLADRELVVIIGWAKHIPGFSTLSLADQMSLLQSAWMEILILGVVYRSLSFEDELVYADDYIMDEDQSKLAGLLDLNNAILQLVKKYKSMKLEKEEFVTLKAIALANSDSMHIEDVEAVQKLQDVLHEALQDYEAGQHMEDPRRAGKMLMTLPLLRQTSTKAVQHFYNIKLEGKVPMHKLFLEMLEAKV
Sequence of THRB (gene 7068) (P10828 whole entry, looked up, the tested form may be a part): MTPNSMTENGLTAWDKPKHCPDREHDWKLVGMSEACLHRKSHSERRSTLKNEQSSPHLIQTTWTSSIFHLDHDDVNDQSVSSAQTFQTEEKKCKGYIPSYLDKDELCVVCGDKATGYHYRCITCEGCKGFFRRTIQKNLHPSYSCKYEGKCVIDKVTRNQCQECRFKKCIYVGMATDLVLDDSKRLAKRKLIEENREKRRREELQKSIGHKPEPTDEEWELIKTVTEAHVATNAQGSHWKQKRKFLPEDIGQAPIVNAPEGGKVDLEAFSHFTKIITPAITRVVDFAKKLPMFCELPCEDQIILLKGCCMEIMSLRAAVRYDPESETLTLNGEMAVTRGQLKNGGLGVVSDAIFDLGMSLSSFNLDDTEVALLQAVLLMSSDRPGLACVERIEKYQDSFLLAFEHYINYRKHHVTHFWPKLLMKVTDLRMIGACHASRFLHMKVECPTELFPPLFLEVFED
Sequence of Steroid hormone receptor ERR1 (Homo sapiens) (P11474 whole entry, looked up, the tested form may be a part): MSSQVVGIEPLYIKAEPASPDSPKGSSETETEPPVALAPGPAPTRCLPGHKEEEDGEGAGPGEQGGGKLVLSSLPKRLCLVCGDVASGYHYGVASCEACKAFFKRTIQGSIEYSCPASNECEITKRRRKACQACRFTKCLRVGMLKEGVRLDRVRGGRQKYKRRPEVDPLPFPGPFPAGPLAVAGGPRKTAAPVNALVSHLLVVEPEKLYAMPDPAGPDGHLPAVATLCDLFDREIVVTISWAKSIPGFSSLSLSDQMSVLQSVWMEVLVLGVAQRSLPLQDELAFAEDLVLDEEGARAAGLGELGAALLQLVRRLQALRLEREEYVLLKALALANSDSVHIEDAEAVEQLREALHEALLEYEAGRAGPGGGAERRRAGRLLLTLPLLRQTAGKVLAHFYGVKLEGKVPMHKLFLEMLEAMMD
Sequence of human RAR-related Orphan Receptor beta (RORb), RORB (gene 6096) (Q92753 whole entry, looked up, the tested form may be a part): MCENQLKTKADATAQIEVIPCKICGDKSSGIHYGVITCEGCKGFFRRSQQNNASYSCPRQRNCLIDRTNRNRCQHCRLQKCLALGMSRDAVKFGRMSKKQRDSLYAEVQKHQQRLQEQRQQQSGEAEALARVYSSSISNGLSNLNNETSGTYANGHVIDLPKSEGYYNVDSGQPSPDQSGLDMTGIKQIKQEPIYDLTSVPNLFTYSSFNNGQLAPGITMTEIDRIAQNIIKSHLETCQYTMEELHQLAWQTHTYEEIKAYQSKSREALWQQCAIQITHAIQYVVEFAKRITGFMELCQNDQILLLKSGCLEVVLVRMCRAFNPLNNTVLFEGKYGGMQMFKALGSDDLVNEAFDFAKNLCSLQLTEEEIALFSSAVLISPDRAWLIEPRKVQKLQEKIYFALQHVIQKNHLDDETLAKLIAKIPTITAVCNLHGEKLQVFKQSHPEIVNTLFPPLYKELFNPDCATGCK
Sequence of Retinoic acid receptor RXR-alpha (Homo sapiens) (P19793 whole entry, looked up): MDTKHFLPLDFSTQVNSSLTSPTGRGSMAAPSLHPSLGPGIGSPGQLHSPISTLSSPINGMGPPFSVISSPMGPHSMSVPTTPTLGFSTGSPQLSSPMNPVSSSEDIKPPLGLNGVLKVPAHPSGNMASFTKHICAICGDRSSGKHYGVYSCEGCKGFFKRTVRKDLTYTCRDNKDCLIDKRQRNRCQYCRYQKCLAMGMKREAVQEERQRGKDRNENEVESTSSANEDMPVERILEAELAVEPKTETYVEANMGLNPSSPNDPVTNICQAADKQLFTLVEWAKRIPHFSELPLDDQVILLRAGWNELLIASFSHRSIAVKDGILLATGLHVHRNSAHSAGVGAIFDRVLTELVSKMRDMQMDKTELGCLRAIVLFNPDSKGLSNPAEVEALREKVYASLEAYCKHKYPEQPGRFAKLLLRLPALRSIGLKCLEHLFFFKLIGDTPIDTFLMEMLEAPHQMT
Sequence of Estrogen receptor beta (Homo sapiens) (Q92731 whole entry, looked up, the tested form may be a part): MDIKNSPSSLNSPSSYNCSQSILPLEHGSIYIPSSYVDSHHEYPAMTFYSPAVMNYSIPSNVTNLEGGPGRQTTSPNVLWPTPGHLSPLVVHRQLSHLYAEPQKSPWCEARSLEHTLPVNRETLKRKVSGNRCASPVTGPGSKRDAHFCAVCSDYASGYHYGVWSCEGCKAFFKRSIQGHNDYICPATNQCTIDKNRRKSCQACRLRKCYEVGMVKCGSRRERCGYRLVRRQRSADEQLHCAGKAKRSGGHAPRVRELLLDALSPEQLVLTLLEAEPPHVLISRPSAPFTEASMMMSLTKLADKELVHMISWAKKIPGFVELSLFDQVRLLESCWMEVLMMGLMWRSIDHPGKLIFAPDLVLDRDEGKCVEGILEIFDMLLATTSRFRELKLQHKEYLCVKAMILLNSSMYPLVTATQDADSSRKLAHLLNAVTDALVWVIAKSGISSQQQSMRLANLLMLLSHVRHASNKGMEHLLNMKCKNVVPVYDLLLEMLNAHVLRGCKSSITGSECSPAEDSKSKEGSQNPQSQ
Sequence of Estrogen receptor (Homo sapiens) (P03372 whole entry, looked up, the tested form may be a part): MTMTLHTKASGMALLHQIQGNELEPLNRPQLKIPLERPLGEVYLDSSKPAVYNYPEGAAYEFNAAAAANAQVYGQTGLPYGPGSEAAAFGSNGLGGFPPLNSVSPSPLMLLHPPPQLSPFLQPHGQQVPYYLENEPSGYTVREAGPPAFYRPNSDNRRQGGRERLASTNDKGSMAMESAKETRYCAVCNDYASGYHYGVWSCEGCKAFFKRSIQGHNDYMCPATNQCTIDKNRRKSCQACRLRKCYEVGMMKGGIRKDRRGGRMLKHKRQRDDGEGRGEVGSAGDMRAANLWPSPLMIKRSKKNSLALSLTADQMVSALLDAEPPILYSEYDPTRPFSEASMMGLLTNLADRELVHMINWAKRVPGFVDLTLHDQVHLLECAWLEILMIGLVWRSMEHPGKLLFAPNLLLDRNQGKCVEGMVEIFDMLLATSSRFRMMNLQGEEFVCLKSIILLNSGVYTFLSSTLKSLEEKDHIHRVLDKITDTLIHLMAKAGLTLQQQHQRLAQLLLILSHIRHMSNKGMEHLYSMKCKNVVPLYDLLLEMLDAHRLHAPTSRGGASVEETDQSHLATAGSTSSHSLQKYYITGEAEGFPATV
Sequence of human Phosphodiesterase 10 (PDE10), PDE10A (gene 10846) (Q9Y233 whole entry, looked up): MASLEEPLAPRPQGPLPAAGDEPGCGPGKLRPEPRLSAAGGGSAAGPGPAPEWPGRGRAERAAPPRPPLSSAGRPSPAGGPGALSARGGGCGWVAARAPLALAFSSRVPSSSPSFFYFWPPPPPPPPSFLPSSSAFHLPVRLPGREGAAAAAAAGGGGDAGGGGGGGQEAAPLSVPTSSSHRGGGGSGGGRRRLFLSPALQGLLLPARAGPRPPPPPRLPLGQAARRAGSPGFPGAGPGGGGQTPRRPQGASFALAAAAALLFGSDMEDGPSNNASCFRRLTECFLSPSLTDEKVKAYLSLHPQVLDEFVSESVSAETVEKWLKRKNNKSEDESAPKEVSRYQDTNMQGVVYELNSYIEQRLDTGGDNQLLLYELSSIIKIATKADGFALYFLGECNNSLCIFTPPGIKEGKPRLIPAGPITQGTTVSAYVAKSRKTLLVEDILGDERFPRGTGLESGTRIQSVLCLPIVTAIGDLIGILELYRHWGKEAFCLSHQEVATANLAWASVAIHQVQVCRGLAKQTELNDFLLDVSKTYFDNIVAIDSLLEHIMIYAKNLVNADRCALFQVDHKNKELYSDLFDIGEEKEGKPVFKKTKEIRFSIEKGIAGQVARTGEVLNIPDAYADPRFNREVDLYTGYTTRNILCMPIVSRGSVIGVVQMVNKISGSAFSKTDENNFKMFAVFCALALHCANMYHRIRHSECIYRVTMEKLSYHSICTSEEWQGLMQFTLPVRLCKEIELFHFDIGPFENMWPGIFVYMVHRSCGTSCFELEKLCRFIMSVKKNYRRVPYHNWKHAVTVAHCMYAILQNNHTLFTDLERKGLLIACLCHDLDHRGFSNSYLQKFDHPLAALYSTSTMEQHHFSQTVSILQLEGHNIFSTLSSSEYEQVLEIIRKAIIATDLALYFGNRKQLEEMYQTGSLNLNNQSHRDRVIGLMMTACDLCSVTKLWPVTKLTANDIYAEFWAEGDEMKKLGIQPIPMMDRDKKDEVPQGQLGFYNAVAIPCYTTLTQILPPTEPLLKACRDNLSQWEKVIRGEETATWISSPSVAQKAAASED

OC(C(F)(F)F)(C(F)(F)F)C(O)(C(F)(F)F)C(F)(F)F
AC50 [1]: 39.5 µM (active)
outcome [1]: inactive
AC50 [2]: 13.1 µM (active)
outcome [2]: inactive
AC50 [3]: 45.6 µM (active)
outcome [3]: inactive

COC(=O)/C=C\C(=O)OC
outcome [4]: inactive
outcome [5]: inactive
outcome [6]: inactive
AC50 [1]: 14.5 µM (active)
AC50 [2]: 20 µM (active)
outcome [3]: inactive

c1ccc2c(c1)Oc1ccccc1S2
AC50 [7]: 63.7 µM (active)
AC50 [8]: 27.9 µM (active)

C[N+](C)(C)CC(=O)[O-]
outcome [6]: inactive

COc1ccccc1Oc1c(NS(=O)(=O)c2ccc(C(C)(C)C)cc2)nc(-c2ncccn2)nc1OCCO
outcome [9]: inactive

[O-][n+]1ccc(Cl)cc1
outcome [10]: inactive

Cc1cc(O)cc(C)c1Cl
AC50 [11]: 37.1 µM (active)
AC50 [12]: 25 µM (active)
AC50 [13]: 31.6 µM (active)
AC50 [14]: 3.98 µM (active)
AC50 [15]: 8.88 µM (active)
AC50 [16]: 81.1 µM (active)

CCC(C)=NO
outcome [12]: inactive
outcome [13]: inactive
outcome [14]: inactive
AC50 [15]: 50 µM (active)
outcome [16]: inactive

CCC(C)(CCC(C)C)C(=O)O (stereo not given)
outcome [4]: inactive
outcome [10]: inactive
outcome [14]: inactive
outcome [15]: inactive

Cc1c(C(N)=O)cc([N+](=O)[O-])cc1[N+](=O)[O-]
outcome [9]: inactive

CCCCCCC1CCCC(=O)O1 (stereo not given)
outcome [4]: inactive
outcome [16]: inactive

CC(C)C1OCCN1CCOC(=O)NCCCCCCNC(=O)OCCN1CCOC1C(C)C (stereo not given)
outcome [9]: inactive

CCOc1ccc2c(c1)C(C)CC(C)(C)N2 (stereo not given)
outcome [11]: inactive

CC/C=C\CCCCCO
outcome [4]: inactive
outcome [16]: inactive

CCCc1c(OCCCCc2nn[nH]n2)ccc(C(C)=O)c1O
outcome [7]: inactive
AC50 [11]: 2.26 µM (active)
outcome [8]: inactive

COC(=O)CCSCCC(=O)OC
outcome [5]: inactive

CCC[Si](OC(C)=O)(OC(C)=O)OC(C)=O
outcome [9]: inactive

CCCCCC1CCCC(=O)O1 (stereo not given)
outcome [11]: inactive
outcome [4]: inactive
outcome [5]: inactive
outcome [6]: inactive
outcome [16]: inactive

Cc1ccccc1S(=O)(=O)O
outcome [10]: inactive
outcome [12]: inactive
outcome [13]: inactive

O=C1CCCCCCCCCCCCCC1
outcome [7]: inactive
AC50 [8]: 26.5 µM (active)
outcome [16]: inactive

CCCCNC(N)=O
outcome [11]: inactive
outcome [4]: inactive
outcome [10]: inactive

Cc1oc(C)c(C(=O)Nc2ccccc2)c1C
outcome [17]: inactive
outcome (THRB (gene 7068)): inactive
outcome [18]: inactive
outcome [19]: inactive

O=[Se](O)O
AC50 [17]: 4.84 µM (active)
AC50 (THRB (gene 7068)): 1.64 µM (active)
AC50 [18]: 2.02 µM (active)
AC50 [19]: 2.26 µM (active)

CNCCC(Oc1ccc(C(F)(F)F)cc1)c1ccccc1 (stereo not given)
outcome [9]: inactive

O=C(CCCCCCC(=O)Nc1ccccc1)NO
AC50 [17]: 5.8 µM (active)
outcome (THRB (gene 7068)): inactive
outcome [18]: inactive
outcome [19]: inactive

CC(COc1ccccc1)N(CCCl)Cc1ccccc1 (stereo not given)
AC50 [16]: 88.7 µM (active)

CO[C@H]1C[C@@H]2CC[C@@H](C)[C@@](O)(O2)C(=O)C(=O)N2CCCC[C@H]2C(=O)O[C@H]([C@H](C)C[C@@H]2CC[C@@H](O)[C@H](OC)C2)CC(=O)[C@H](C)/C=C(\C)[C@@H](O)[C@@H](OC)C(=O)[C@H](C)C[C@H](C)\C=C/C=C/C=C/1C
AC50 [17]: 0.00703 µM (active)
outcome [18]: inactive
outcome [19]: inactive
